Experiment [1] in a line: rapamycin-like changes in RPL19A-GFP expression – cell-based, S. cerevisiae, multiplex flow cytometry, primary screen (AID 1862; in the data active = percent of DMSO control GFP below about 86%;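 note: lower values mimic rapamycin by blocking the RPL19A rise seen in DMSO cells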). To be noted: S. cerevisiae RPL19A-GFP strain, flow cytometry fluorescence, 3 h; at 10 µM; stronger effect = lower value.
Experiment [2] in a line: TOR pathway GLN3 branch reporter MEP2-GFP changes – S. cerevisiae, multiplex flow cytometry, primary screen (AID 1867;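 active = GFP response, as percent of the DMSO control, above the screen-wide mean plus 3 SD, about 139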;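 note: median GFP channel fluorescence of barcode-gated MEP2-GFP cells measured by flow cytometry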). To be noted: S. cerevisiae MEP2-GFP strain, 3 h, at 10 µM, stronger effect = higher value, 100% means same as DMSO wells.
Experiment [3] can be described thus: TOR pathway RTG branch CIT2 reporter changes – S. cerevisiae, GFP fusion, multiplex flow cytometry, primary screen (AID 1870;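 active = percent response above a set limit, the screen-wide mean plus 3 SD, cut at about 130% in these data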;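 note: barcoded CIT2-GFP strain pooled with four other GFP strains with rapamycin as positive control; median GFP fluorescence per well over plate mean of DMSO wells so 100% = DMSO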). The conditions noted are these: S. cerevisiae CIT2-GFP expression, 3 h, at 10 µM, stronger effect = higher value.
The nature of experiment [4]: TOR pathway LAP4-GFP level changes – S. cerevisiae, multiplex flow cytometry, primary screen (AID 1873;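 active = GFP signal, as percent of the solvent control, above the screen mean plus 3 SD, about 149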). To be noted: S. cerevisiae LAP4-GFP expression, 3 h, at 10 µM, stronger effect = higher value.
Experiment [5] is described as follows: yeast AGP1-GFP level changes, GLN3 branch – cell-based, multiplex flow cytometry, S. cerevisiae, primary screen (AID 1887;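 active = GFP signal above the screen-wide mean plus 3 SD, that is over about 124.5% of the solvent control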;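 note: AGP1-GFP fusion strain of S. cerevisiae within a five-strain barcoded multiplex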). To be noted: 3 h, at 10 µM, stronger effect = higher value.
Experiment [6] in a line: reduced mouse 2C T cell binding to pMHC/ICAM-1 vesicles – MLPCN validation set, flow cytometry, LFA-1/ICAM-1 modulator project, pilot screen (AID 2523).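 For vesicle binding response: mean PE anti-B7-1 fluorescence of CD8+ cells relative to row control; 100% = QL9-loaded vesicles with DMSO vehicle in the same plate row.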 The conditions noted are these: 2C mouse CD8+ T cells, at 7 µM, stronger effect = lower value; double positive events: measured here: CD8+/vesicle+ event percentage.
Experiment [7] has as its target Integrin beta-1 (Homo sapiens) + Integrin alpha-4 (Homo sapiens) (UniProt P13612+P05556). The experiment can be described thus: alpha4beta1 integrin LIBS antibody binding reduction – U937 cells, HUTS-21 mAb, flow cytometry, validation set, VLA-4 allosteric modulator project, pilot screen (AID 2674;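 active = inhibition above 50%, about 3 SD of the validation set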;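 note: antibody binding induced by the VLA-4 ligand LDV present at three times its Kd; 0% = LDV ligand with antibody and no compound and 100% = antibody without LDV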). To be noted: HUTS-21 LIBS mAb binding, at 6.7 µM, stronger effect = higher value, binding induced by LDV ligand.

A short description of experiment [8]: calorie-restriction mimetic ROS inhibitors, yeast – validation compound set, pilot screen (AID 2706;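 active = superoxide response below 65% of plate, a cut near 3 SD across the whole screen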;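 note: yeast exposed to compound for one week at 30 degrees C before staining; 100% = mean of all compound wells on the same plate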). To be noted: S. cerevisiae aging, superoxide DHE fluorescence; at 10 µM, stronger effect = lower value.
The target in experiment [9] is Beta-adrenergic receptor kinase 1 (Homo sapiens) (UniProt P25098). The experiment can be described thus: GRK2 binders displacing RNA aptamer, biochemical, validation, human GRK2, bead flow cytometry (AID 488806;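 active = aptamer binding inhibition above 30%, about 3 SD of noise from non-fluorescent compounds; inactive = inhibition at or below 30%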). To be noted: bead-bound GRK2, FAM-aptamer displacement, at 10 µM, stronger effect = higher value.
Chain of Beta-adrenergic receptor kinase 1 (Homo sapiens) (P25098 whole entry, looked up): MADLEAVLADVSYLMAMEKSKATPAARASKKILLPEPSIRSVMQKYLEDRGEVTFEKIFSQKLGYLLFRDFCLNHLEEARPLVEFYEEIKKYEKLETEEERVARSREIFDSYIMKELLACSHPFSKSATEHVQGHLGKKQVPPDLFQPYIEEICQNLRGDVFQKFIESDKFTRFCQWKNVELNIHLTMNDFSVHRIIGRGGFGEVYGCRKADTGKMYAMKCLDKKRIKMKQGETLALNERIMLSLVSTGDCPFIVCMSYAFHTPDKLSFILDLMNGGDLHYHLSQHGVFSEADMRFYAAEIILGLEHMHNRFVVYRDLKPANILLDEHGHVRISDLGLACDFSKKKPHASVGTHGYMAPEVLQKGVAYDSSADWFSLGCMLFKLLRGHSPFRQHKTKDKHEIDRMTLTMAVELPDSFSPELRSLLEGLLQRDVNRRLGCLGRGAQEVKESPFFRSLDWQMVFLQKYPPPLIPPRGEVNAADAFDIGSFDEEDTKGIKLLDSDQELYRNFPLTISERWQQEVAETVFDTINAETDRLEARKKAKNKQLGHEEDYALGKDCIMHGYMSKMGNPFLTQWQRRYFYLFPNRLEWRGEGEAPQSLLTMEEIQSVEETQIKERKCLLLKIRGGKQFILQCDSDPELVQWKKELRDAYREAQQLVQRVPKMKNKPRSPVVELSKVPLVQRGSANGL
In experiment [10] the target is AP-2 complex subunit beta (Homo sapiens) (UniProt P63010). The experiment can be described thus: beta-arrestin/AP2 interaction blockers – biochemical, validation set, GST-AP2 beads, flow cytometry, pilot screen (AID 504541;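 active = inhibition above 54%, about 3 SD of non-fluorescent compounds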;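 note: AP2 carries R879A mutation and is captured from E. coli lysate; bead-bound FITC arrestin peptide fluorescence measuring arrestin peptide binding to AP2; 0% = DMSO wells and 100% = excess unlabeled arrestin peptide control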). The conditions noted are these: FITC arrestin peptide, at 10 µM, stronger effect = higher value, AP2 beta2 appendage fragment, R879A mutant.
Chain of AP-2 complex subunit beta (Homo sapiens) (P63010 whole entry, looked up, the tested form may be a part, one chain of several): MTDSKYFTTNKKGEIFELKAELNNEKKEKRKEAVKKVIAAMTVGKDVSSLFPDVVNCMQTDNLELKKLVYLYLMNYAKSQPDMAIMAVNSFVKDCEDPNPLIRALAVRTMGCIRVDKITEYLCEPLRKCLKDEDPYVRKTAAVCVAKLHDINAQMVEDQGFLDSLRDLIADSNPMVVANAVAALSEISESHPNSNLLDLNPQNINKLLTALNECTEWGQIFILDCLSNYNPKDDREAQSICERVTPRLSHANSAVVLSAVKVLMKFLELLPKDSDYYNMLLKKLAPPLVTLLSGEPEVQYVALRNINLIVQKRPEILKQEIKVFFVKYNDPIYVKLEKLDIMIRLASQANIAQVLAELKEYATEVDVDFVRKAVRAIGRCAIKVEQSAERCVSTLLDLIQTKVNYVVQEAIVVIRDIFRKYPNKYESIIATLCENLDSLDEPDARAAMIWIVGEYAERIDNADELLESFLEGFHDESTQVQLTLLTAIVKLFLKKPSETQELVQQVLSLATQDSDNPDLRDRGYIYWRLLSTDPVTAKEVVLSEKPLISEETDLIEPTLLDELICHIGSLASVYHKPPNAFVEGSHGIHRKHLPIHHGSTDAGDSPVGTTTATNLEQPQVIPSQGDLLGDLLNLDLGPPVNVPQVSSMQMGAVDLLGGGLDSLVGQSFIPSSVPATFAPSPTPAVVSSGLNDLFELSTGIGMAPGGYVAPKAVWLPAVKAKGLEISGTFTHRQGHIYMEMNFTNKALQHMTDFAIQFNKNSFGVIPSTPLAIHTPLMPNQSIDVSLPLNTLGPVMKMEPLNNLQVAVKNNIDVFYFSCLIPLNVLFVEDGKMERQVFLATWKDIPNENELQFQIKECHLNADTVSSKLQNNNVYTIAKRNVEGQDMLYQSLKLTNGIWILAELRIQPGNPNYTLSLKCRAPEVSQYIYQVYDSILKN
A short description of experiment [11]: cytosolic pH regulators acting via V-ATPase – S. cerevisiae, pHLuorin, HTS validation (AID 504600; in the data active = response above about 15%;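 note: plate controls were DMSO for no effect and reference compound for full effect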). The conditions noted are these: V-ATPase proton transport, at 10 µM, stronger effect = higher value.
The test system of experiment [12] is anti-desmoglein-3 scFv antibody binding to human DSG3. The experiment can be described thus: blockers of pathogenic pemphigus antibody–desmoglein-3 binding – biochemical, validation compound set, bead-based, flow cytometry, pilot screen (AID 588368;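 active = binding below the plate cutoff, the plate median minus 3 SD, with a reading above zero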;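 note: signal is the median channel fluorescence of bead-bound GFP antibody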). To be noted: Protein G beads, DSG3-Fc, scFv-GFP binding, at 10 µM, stronger effect = lower value.
Experiment [13] can be described thus: Nile Red efflux blockade in pump-expressing yeast – validation compound set, multiplex, phenotypic, pilot screen (AID 588506;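 active = efflux inhibition above 0.42, the validation set average plus 4 SD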;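 note: Nile Red retained in cells so higher fluorescence means more efflux inhibition; 0 = negative control wells and 1 = enniatin B 25 µM full block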). To be noted: S. cerevisiae pump-expressing triplex, Nile Red efflux flow cytometry; at 10 µM; stronger effect = higher value; the pumps come from Candida albicans.
In experiment [14] the target is ATP-binding cassette sub-family B member 6 (Homo sapiens) (UniProt Q9NP58). The experiment can be described thus: blockers of ABCB6-driven porphyrin uptake – K562-ABCB6 cells, flow cytometry, validation set, pilot screen (AID 588550;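 active = inhibition above the screen-wide mean plus 3 SD, about 51%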;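 note: 0% = DMSO wells and 100% = benzethonium chloride 70 µM positive control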). The conditions noted are these: K562-ABCB6 porphyrin accumulation, 1 h, at 10 µM, stronger effect = higher value.
Chain of ATP-binding cassette sub-family B member 6 (Homo sapiens) (Q9NP58 whole entry, looked up): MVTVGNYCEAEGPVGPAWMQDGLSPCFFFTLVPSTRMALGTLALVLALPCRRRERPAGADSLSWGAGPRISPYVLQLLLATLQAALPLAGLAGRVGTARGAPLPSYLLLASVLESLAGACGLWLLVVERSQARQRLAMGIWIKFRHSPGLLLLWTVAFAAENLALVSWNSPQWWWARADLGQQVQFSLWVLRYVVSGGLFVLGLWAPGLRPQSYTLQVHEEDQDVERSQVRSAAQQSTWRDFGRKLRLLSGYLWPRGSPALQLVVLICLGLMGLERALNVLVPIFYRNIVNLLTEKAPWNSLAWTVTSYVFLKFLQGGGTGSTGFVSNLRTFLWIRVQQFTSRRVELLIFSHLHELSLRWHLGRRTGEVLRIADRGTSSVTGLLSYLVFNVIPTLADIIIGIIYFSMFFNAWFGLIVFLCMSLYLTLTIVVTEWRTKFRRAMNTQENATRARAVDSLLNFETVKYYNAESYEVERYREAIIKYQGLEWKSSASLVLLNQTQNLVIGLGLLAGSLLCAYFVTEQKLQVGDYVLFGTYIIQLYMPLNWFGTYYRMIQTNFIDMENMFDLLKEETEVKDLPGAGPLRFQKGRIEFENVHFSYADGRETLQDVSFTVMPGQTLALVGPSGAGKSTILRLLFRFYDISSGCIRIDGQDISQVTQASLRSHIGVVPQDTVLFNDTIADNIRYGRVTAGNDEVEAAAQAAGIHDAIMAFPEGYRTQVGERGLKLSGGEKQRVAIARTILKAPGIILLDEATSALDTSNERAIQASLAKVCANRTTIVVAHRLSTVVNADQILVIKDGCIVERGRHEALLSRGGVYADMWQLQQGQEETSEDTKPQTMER
Experiment [15] is described as follows: AML differentiation inducers, ER-HoxA9 marrow cells – cell-based, GFP/MAC1 double positive, flow cytometry, validation set, primary screen (AID 588685;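 active = differentiation response of at least 50%, scaled between solvent and reference control, from cells with both markers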;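 note: compound exposure lasts four days before antibody staining and flow analysis; 0% = DMSO wells and 100% = 5 µM fulvestrant positive control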). To be noted: stronger effect = higher value, normalized: vehicle 0, fulvestrant 100.

Results filed as inconclusive are left out. The source made the active and inactive calls.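 Rule for the calls, unless noted: active = response below a set limit, under 55% cells CD8-positive and vesicle-bound, and CD8 cells' 90th-percentile brightness under 279; inactive = the rest.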

Chain of Integrin beta-1 (Homo sapiens) + Integrin alpha-4 (Homo sapiens) (P05556 whole entry, looked up): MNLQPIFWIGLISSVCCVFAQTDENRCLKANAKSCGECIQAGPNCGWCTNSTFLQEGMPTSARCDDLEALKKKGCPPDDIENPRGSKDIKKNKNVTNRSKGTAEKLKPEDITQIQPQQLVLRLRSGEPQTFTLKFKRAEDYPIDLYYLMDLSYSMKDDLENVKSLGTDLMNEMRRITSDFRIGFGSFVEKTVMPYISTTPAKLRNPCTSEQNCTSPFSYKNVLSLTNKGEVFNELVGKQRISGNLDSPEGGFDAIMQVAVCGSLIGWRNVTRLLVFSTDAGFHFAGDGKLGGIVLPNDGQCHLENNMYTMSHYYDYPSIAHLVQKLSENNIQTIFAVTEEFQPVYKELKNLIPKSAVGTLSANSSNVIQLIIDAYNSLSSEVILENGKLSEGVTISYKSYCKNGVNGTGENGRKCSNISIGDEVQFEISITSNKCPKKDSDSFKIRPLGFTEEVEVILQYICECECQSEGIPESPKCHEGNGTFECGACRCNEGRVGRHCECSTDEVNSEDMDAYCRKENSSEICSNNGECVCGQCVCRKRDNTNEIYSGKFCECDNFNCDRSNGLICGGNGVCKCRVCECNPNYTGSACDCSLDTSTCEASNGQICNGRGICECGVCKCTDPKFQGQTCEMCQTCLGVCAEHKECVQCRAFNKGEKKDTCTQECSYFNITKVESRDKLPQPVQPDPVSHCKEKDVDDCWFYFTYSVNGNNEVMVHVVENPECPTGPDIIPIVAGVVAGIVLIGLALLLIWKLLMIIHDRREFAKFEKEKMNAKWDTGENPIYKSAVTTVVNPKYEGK
Chain of Integrin beta-1 (Homo sapiens) + Integrin alpha-4 (Homo sapiens) (P13612 whole entry, looked up): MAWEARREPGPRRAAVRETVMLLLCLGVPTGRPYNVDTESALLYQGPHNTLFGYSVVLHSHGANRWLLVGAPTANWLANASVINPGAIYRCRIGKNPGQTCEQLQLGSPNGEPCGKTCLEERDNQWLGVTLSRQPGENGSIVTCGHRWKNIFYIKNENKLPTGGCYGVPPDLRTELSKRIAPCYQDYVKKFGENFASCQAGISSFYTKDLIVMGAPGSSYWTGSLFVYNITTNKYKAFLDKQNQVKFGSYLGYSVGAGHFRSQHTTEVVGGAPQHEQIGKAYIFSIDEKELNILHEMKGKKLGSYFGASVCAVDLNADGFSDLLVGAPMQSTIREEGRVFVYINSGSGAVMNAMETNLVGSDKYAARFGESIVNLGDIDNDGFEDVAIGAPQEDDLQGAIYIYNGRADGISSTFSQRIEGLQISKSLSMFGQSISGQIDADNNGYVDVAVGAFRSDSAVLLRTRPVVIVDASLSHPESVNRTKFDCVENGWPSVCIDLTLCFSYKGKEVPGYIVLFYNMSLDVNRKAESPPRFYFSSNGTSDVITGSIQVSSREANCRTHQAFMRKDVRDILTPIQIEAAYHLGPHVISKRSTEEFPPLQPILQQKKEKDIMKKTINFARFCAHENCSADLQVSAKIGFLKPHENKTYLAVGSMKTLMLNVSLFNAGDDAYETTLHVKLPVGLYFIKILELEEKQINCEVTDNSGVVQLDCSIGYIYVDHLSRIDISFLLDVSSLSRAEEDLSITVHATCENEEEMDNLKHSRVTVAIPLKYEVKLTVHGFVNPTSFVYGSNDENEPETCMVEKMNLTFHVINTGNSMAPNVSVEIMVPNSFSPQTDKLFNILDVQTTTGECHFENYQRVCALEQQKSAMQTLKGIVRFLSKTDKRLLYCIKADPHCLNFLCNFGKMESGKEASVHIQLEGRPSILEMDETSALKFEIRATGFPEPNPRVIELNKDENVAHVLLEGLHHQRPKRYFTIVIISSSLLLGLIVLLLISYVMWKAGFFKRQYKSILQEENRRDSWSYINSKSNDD

For `CN(C)c1nc(N(C)C)nc(N(C)C)n1`, the percent of DMSO control GFP in experiment [1] was 94.6% (inactive). For the same compound, the GFP response vs DMSO in [2] is 103% (inactive); in [4] it was 97.4% (inactive). Besides, the percent response of DMSO control in experiment [3] is 97.9% (inactive). In addition, the GFP response, % of DMSO in experiment [5] is 94.2% (inactive). In [6], this compound displayed a double positive events of 63%. Further, in [6], the vesicle binding response was 181% (inactive). For the same compound, the inhibition in experiment [7] is 5.36% (inactive); in [10], 47.8% (inactive); in experiment [14], 9% (inactive). In addition, the superoxide response (% of plate) in [8] was 95.5% (inactive). Further, the aptamer binding inhibition in experiment [9] was 0% (inactive). For the same compound, in experiment [11], the response was -8.12% (inactive). Moreover, the binding (% of control) in [12] was 99.3% (inactive). In experiment [13], the efflux inhibition (fraction of control) is 0.78 (active). The differentiation response in experiment [15] is 14.3% (inactive).
Consider `COc1ccc(OC)c(-n2c(Cn3c(-c4ccccn4)nc4ccccc43)n[nH]c2=S)c1`, for which the percent of DMSO control GFP in experiment [1] is 98.5% (inactive). In addition, the values for the GFP response vs DMSO in [2] and in experiment [4] were 101% (inactive) and 90.3% (inactive), respectively. In addition, the percent response of DMSO control in experiment [3] is 93% (inactive). In addition, in experiment [5], the GFP response, % of DMSO is 91.8% (inactive). This compound registered a double positive events in experiment [6] of 62.6%. The vesicle binding response in [6] was 144% (inactive). Further, the inhibition in [7] was 7.22% (inactive); in [10], 6.75% (inactive); in experiment [14] it was -8% (inactive). The superoxide response (% of plate) in experiment [8] is 97.4% (inactive). Moreover, the aptamer binding inhibition in experiment [9] was 1% (inactive). Also, the response in experiment [11] is -0.2% (inactive). Further, in experiment [12], the binding (% of control) was 105% (inactive). Also, the efflux inhibition (fraction of control) in experiment [13] is 0.44 (active). Also, in experiment [15], the differentiation response was -9.89% (inactive).
`NC(=O)c1c(-c2ccccc2)oc2ccc(O)cc12`: the percent of DMSO control GFP in experiment [1] is 100% (inactive). Moreover, the results for the GFP response vs DMSO in experiment [2] and in experiment [4] were 97.9% (inactive) and 100% (inactive), respectively. The percent response of DMSO control in experiment [3] was 90% (inactive). Moreover, the GFP response, % of DMSO in [5] is 98.5% (inactive). Also, the double positive events in experiment [6] was found to be 66.7%. Further, the vesicle binding response in [6] is 260% (inactive). Also, the inhibition in experiment [7] was 14.7% (inactive); in experiment [10], -7.96% (inactive); in experiment [14], 10% (inactive). Also, the superoxide response (% of plate) in experiment [8] is 90.9% (inactive). In addition, the aptamer binding inhibition in experiment [9] is 0% (inactive). In addition, the response in experiment [11] was -1.1% (inactive). In experiment [12], the binding (% of control) is 102% (inactive). Besides, the efflux inhibition (fraction of control) in experiment [13] was -0.09 (inactive). The differentiation response in experiment [15] was -13.1% (inactive).
`CC(=O)OCC(=O)[C@@]12OC3(CCCC3)O[C@@H]1C[C@H]1[C@@H]3CCC4=CC(=O)C=C[C@]4(C)[C@@]3(F)[C@@H](O)C[C@@]12C`: the percent of DMSO control GFP in [1] was 98.5% (inactive). For the same compound, the GFP response vs DMSO in experiment [2] was 96.9% (inactive); in experiment [4], 106% (inactive). The percent response of DMSO control in experiment [3] was 99.8% (inactive). Besides, the GFP response, % of DMSO in [5] is 101% (inactive). The compound also returned a double positive events in [6] of 61.4%. Moreover, the vesicle binding response in experiment [6] was 173% (inactive). Besides, the inhibition in experiment [7] was -12.4% (inactive); in experiment [10], 26.6% (inactive); in experiment [14], 6% (inactive). Further, the superoxide response (% of plate) in [8] is 97% (inactive). Moreover, the aptamer binding inhibition in [9] is 2% (inactive). For the same compound, in [11], the response is -4.26% (inactive). Also, the binding (% of control) in [12] is 96.4% (inactive). Also, the efflux inhibition (fraction of control) in [13] was 0.9 (active). In addition, in experiment [15], the differentiation response was -3.43% (inactive).
